PubChem BioAssay (NCATS)
Values joined by “and” are separate entries in the source; they are usually repeats but may differ in a detail not shown here. Identical values can stand only once. Records with an inconclusive call do not appear. Active and inactive are the calls of the source. Calls follow the shape of the dose curve; as a rule, active = well fitted curve in the direction sought with a large enough effect; inconclusive = small, poorly fitted or top-dose-only effect, or another doubt; inactive = no such curve, though single readings can be large; an effect the other way counts as inactive or inconclusive.

Assays:
NIH3T3 [1] = assay: Cytotoxic Profiling of Annotated Libraries Using Quantitative High-Throughput Screening (AID 1296008); conditions: Five cell lines viability, CellTiter-Glo ATP luminescence, 48-72 h; max response: hits give low values; also: nearly all actives have a fitted effect of over 60% in size
Summary of the method: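 Cytotoxicity was measured as CellTiter-Glo ATP luminescence, read after 10 min at room temperature. Compound treatment of the cells lasted 48 or 72 hr at 37 degrees Celsius in a qHTS format.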

HACAT = assay: qHTS assay to identify novel small-molecules to repurpose for Merkel cell carcinoma treatment (AID 1296009); conditions: MCC and control cell lines, CellTiter-Glo viability, 72 h; at 44.8 µM (top of the series) unless noted; also: nearly all actives have a fitted effect of over 60% in size; also: potency is read from the fitted curve at half-maximal effect
Summary of the method: (§1)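 72 hr, 37 degree celsius; NPC 8-pt / MIPE 11-pt dose response; compound pinned in DMSO; CellTiter-Glo, 10 min RT, luminescence; normalized to no-cell and DMSO controls.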

MCC-13 = assay: as above; conditions: MCC and control cell lines, CellTiter-Glo viability, 72 h; series mostly up to 46 µM
Summary of the method: as §1

MCC-26 = assay: as above; conditions: MCC and control cell lines, CellTiter-Glo viability, 72 h; series mostly up to 46 µM
Summary of the method: as §1

MKL-1 = assay: as above; conditions: MCC and control cell lines, CellTiter-Glo viability, 72 h; series mostly up to 46 µM
Summary of the method: as §1

MKL-2 = assay: as above; conditions: MCC and control cell lines, CellTiter-Glo viability, 72 h; series mostly up to 46 µM
Summary of the method: as §1

UISO = assay: as above; conditions: MCC and control cell lines, CellTiter-Glo viability, 72 h; series mostly up to 46 µM
Summary of the method: as §1

WaGa = assay: as above; conditions: MCC and control cell lines, CellTiter-Glo viability, 72 h; series mostly up to 46 µM
Summary of the method: as §1

C33A = assay: Primary qHTS to identify gynecologic anti-cancer compounds using libraries of approved drugs and bioactive compounds (AID 1345084); conditions: Gynecologic cancer cell panel viability, ATPlite luminescence, 48 h; series mostly up to 57.5 µM; also: nearly all actives have a fitted effect of over 55% in size
Summary of the method: (§2)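 48 h compound exposure at 37 C, 5% CO2; five-point qHTS. ATPlite luminescence readout of cell ATP.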

CASKI = assay: as above; conditions: Gynecologic cancer cell panel viability, ATPlite luminescence, 48 h; series mostly up to 57.5 µM
Summary of the method: as §2

Es-2 = assay: as above; conditions: Gynecologic cancer cell panel viability, ATPlite luminescence, 48 h; series mostly up to 57.5 µM
Summary of the method: as §2

HeLa = assay: as above; conditions: Gynecologic cancer cell panel viability, ATPlite luminescence, 48 h; series mostly up to 57.5 µM
Summary of the method: as §2

Hek293T [2] = assay: as above; conditions: Gynecologic cancer cell panel viability, ATPlite luminescence, 48 h, control line for the selectivity index; series mostly up to 57.5 µM
Summary of the method: as §2

JEG-3 = assay: as above; conditions: Gynecologic cancer cell panel viability, ATPlite luminescence, 48 h; series mostly up to 57.5 µM
Summary of the method: as §2

OV90 = assay: as above; conditions: Gynecologic cancer cell panel viability, ATPlite luminescence, 48 h; series mostly up to 57.5 µM
Summary of the method: as §2

PA-1 = assay: as above; conditions: Gynecologic cancer cell panel viability, ATPlite luminescence, 48 h; series mostly up to 57.5 µM
Summary of the method: as §2

SKOV3 = assay: as above; conditions: Gynecologic cancer cell panel viability, ATPlite luminescence, 48 h; series mostly up to 57.5 µM
Summary of the method: as §2

CAOV3 = assay: as above; conditions: Gynecologic cancer cell panel viability, ATPlite luminescence, 48 h; series mostly up to 57.5 µM
Summary of the method: as §2

NIH3T3 [3] = assay: qHTS assay to identify novel small-molecules to repurpose for Merkel cell carcinoma treatment (AID 1296009); conditions: MCC and control cell lines, CellTiter-Glo viability, 72 h; at 44.8 µM (top of the series) unless noted; also: nearly all actives have a fitted effect of over 60% in size; also: potency is read from the fitted curve at half-maximal effect
Summary of the method: as §1

HEK293T [4] = assay: as above; conditions: MCC and control cell lines, CellTiter-Glo viability, 72 h; at 44.8 µM (top of the series) unless noted
Summary of the method: as §1
% is scaled to controls: 0 for no effect and ±100 for the full control effect.

CC(C)(C)c1nnc(NS(=O)(=O)c2ccc(N)cc2)s1
inactive: max response (NIH3T3 [1]) -3.74% | outcome (HACAT) | Potency (MCC-13) | Potency (MCC-26) | Potency (MKL-1) | Potency (MKL-2) | Potency (UISO) | Potency (WaGa) | Potency (C33A) | Potency (CASKI) | Potency (Es-2) | Potency (HeLa) | Potency (Hek293T [2]) | Potency (JEG-3) | Potency (OV90) | Potency (PA-1) | Potency (SKOV3)

CS(=O)(=O)c1ccc(-n2nc(C(F)(F)F)cc2-c2ccc(F)cc2)cc1
inactive: max response (NIH3T3 [1]) -2.48% | outcome (HACAT) | Potency (C33A) | Potency (CAOV3) | Potency (CASKI) | Potency (Es-2) | Potency (HeLa) | Potency (Hek293T [2]) | Potency (JEG-3) | Potency (OV90) | Potency (PA-1) | Potency (SKOV3)

CN(C)CCn1nnnc1SCC1=C(C(=O)O)N2C(=O)[C@@H](NC(=O)Cc3csc(N)n3)[C@H]2SC1
inactive: outcome (NIH3T3 [1]) | outcome (HACAT) | Potency (MCC-13) | Potency (MCC-26) | Potency (MKL-1) | Potency (MKL-2) | outcome (NIH3T3 [3]) | Potency (UISO) | Potency (WaGa) | Potency (C33A) | Potency (CAOV3) | Potency (CASKI) | Potency (Es-2) | Potency (HeLa) | Potency (Hek293T [2]) | Potency (JEG-3) | Potency (OV90) | Potency (PA-1) | Potency (SKOV3)

CC1(C)S[C@@H]2[C@H](NC(=O)[C@H](NC(=O)N3CCN(S(C)(=O)=O)C3=O)c3ccccc3)C(=O)N2[C@H]1C(=O)O
inactive: outcome (NIH3T3 [1]) | outcome (HACAT) | outcome (NIH3T3 [3]) | Potency (C33A) | Potency (CAOV3) | Potency (CASKI) | Potency (Es-2) | Potency (HeLa) | Potency (Hek293T [2]) | Potency (JEG-3) | Potency (OV90) | Potency (PA-1)

Nc1c(CC(=O)O)cccc1C(=O)c1ccc(Br)cc1
inactive: max response (NIH3T3 [1]) 2.91% | outcome (HACAT) | Potency (MCC-13) | Potency (MKL-1) | Potency (MKL-2) | Potency (UISO) | Potency (WaGa) | Potency (C33A) | Potency (CASKI) | Potency (Es-2) | Potency (HeLa) | Potency (Hek293T [2]) | Potency (JEG-3) | Potency (OV90) | Potency (PA-1) | Potency (SKOV3)

COc1ccnc2c1CCCCC2S(=O)c1nc2ccccc2[nH]1 (configuration not stated)
inactive: max response (NIH3T3 [1]) -4.2% | outcome (HACAT) | Potency (MCC-13) | Potency (MCC-26) | Potency (MKL-1) | Potency (MKL-2) | Potency (UISO) | Potency (WaGa) | Potency (C33A) | Potency (CASKI) | Potency (Es-2) | Potency (HeLa) | Potency (Hek293T [2]) | Potency (JEG-3) | Potency (OV90) | Potency (PA-1) | Potency (SKOV3)

CCCCCCCCCCCC(=O)[O][Sn]([CH2]CCC)([CH2]CCC)[O]C(=O)CCCCCCCCCCC
inactive: max response (NIH3T3 [1]) 4.84% | outcome (HACAT) | Potency (MCC-13) | Potency (MCC-26) | Potency (MKL-1) | Potency (MKL-2) | Potency (UISO) | Potency (WaGa) | Potency (C33A) | Potency (CASKI) | Potency (Es-2) | Potency (HeLa) | Potency (Hek293T [2]) | Potency (JEG-3) | Potency (OV90) | Potency (PA-1) | Potency (SKOV3)

Nc1ccc(C(=O)O)c(O)c1
inactive: outcome (NIH3T3 [1]) | outcome (HACAT) | Potency (MCC-13) | Potency (MCC-26) | Potency (MKL-1) | Potency (MKL-2) | outcome (NIH3T3 [3]) | Potency (UISO) | Potency (WaGa) | Potency (C33A) | Potency (CASKI) | Potency (Es-2) | Potency (HeLa) | Potency (Hek293T [2]) | Potency (JEG-3) | Potency (OV90) | Potency (PA-1) | Potency (SKOV3)

CN1CC(=O)N/C1=N/C(=O)Nc1cccc(Cl)c1
inactive: max response (NIH3T3 [1]) -0.466% | outcome (HACAT) | outcome (HEK293T [4]) | Potency (MCC-13) | Potency (MKL-1) | Potency (MKL-2) | Potency (UISO) | Potency (WaGa) | Potency (C33A) | Potency (CAOV3) | Potency (CASKI) | Potency (Es-2) | Potency (HeLa) | Potency (Hek293T [2]) | Potency (JEG-3) | Potency (OV90) | Potency (PA-1) | Potency (SKOV3)

CC(=O)SCC(CC(=O)c1ccc(C)cc1)C(=O)O (configuration not stated)
inactive: max response (NIH3T3 [1]) -1.54% | outcome (HEK293T [4]) | Potency (MCC-13) | Potency (MKL-1) | Potency (MKL-2) | Potency (UISO) | Potency (WaGa) | Potency (C33A) | Potency (Es-2) | Potency (HeLa) | Potency (Hek293T [2]) | Potency (JEG-3) | Potency (OV90)

CCCCCCCCCCCCCCCCCC(=O)O
inactive: max response (NIH3T3 [1]) -5.96% | outcome (HACAT) | outcome (HEK293T [4]) | Potency (MCC-13) | Potency (MCC-26) | Potency (MKL-1) | Potency (MKL-2) | Potency (UISO) | Potency (WaGa) | Potency (C33A) | Potency (CASKI) | Potency (Es-2) | Potency (HeLa) | Potency (Hek293T [2]) | Potency (JEG-3) | Potency (OV90) | Potency (PA-1) | Potency (SKOV3)

COC(=O)[C@H]1[C@H]2C[C@@H]3c4[nH]c5cc(OC)ccc5c4CCN3C[C@H]2C[C@@H](OC(=O)/C=C/c2cc(OC)c(OC)c(OC)c2)[C@@H]1OC
inactive: outcome (NIH3T3 [1]) | outcome (HACAT) inactive [at 17.4 µM] | outcome (NIH3T3 [3]) inactive [at 17.4 µM] | Potency (C33A) | Potency (CAOV3) | Potency (CASKI) | Potency (Es-2) | Potency (HeLa) | Potency (Hek293T [2]) | Potency (JEG-3) | Potency (OV90) | Potency (PA-1) | Potency (SKOV3)

C=CCCCCCCCCC(=O)O
inactive: max response (NIH3T3 [1]) 0.287% | outcome (HEK293T [4]) | Potency (MCC-13) | Potency (MCC-26) | Potency (MKL-1) | Potency (MKL-2) | Potency (UISO) | Potency (WaGa) | Potency (C33A) | Potency (CAOV3) | Potency (CASKI) | Potency (Es-2) | Potency (HeLa) | Potency (Hek293T [2]) | Potency (JEG-3) | Potency (OV90) | Potency (PA-1) | Potency (SKOV3)

COc1ccc(-c2cc(=S)ss2)cc1
inactive: outcome (NIH3T3 [1]) | outcome (HACAT) | Potency (MCC-13) | Potency (MCC-26) | outcome (NIH3T3 [3]) | Potency (C33A) | Potency (CAOV3) | Potency (CASKI) | Potency (Es-2) | Potency (HeLa) | Potency (Hek293T [2]) | Potency (JEG-3) | Potency (OV90) | Potency (PA-1) | Potency (SKOV3)
active: Potency (MKL-1) 26.6 µM

CC(C(=O)O)c1ccc2c(c1)[nH]c1ccc(Cl)cc12 (configuration not stated)
inactive: max response (NIH3T3 [1]) 1.25% and 0.838% | outcome (HACAT) | outcome (HEK293T [4]) | Potency (MCC-13) | Potency (MCC-26) | Potency (MKL-1) | Potency (MKL-2) | Potency (UISO) | Potency (WaGa) | Potency (C33A) | Potency (CASKI) | Potency (Es-2) | Potency (HeLa) | Potency (Hek293T [2]) | Potency (JEG-3) | Potency (OV90) | Potency (PA-1) | Potency (SKOV3)
